This is a sample that favours compounds with a hit; in the whole collection about 3.5% have one here.
Bead autofluor = compound fluorescence in toxin protease inhibitor counterscreen. compound autofluorescence counterscreen, microsphere flow cytometry; stronger effect = higher value. fluorescence intensity (test concentration not listed). 3.1% of 360,000 active. AID 624483; in the data active = fluorescence intensity above about 16000; inconclusive = no clear call, values can overlap the other calls
Anthrax LF inh2 = Bacillus anthracis LF protease inhibitors, primary screen, biochemical, multiplex microsphere, MLPCN library | Lethal factor (Bacillus anthracis), P15917 | multiplex microsphere protease cleavage assay | inhibition, % at 10 µM | 0.12% of 360,000 active | AID 588501, 2011; also: plate controls were buffer without enzyme for full effect and enzyme alone for no effect
Target sequence (P15917 whole entry, looked up): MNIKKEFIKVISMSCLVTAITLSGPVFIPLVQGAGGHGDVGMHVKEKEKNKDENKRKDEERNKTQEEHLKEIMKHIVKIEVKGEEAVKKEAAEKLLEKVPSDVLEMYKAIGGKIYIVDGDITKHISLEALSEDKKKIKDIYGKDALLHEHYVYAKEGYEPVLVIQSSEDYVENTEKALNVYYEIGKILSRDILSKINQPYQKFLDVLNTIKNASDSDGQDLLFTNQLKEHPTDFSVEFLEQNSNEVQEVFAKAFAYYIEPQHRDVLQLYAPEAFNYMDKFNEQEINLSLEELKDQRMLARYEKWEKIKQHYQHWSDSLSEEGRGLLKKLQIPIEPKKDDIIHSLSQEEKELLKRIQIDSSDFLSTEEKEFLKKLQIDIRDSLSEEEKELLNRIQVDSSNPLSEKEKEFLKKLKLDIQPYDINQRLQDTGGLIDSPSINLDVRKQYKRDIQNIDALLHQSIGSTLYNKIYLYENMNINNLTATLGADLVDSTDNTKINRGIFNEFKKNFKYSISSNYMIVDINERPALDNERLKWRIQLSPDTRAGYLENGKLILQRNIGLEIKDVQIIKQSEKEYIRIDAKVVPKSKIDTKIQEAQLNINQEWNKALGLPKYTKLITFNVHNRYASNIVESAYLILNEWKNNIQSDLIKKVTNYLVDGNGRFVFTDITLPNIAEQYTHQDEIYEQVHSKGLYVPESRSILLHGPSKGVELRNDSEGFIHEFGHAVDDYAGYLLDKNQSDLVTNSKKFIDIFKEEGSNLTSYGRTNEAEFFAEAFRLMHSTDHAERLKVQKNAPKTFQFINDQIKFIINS
BoNT F protease = BoNT/F light chain protease inhibitors, primary screen, biochemical, flow cytometry, MLPCN library. Botulinum neurotoxin type F light chain protease (Clostridium botulinum). Multiplex microsphere protease cleavage assay. inhibition, % at 10 µM. 0.22% of 360,000 active; in the data active = inhibition above about 35%, passing the limit was not always enough; inconclusive = no clear call, values can overlap the other calls; also: plate controls were buffer without enzyme for full effect and enzyme alone for no effect
BoNT A protease = BoNT/A light chain protease inhibitors, primary screen, biochemical, flow cytometry, MLPCN library; Botulinum neurotoxin type A light chain protease (Clostridium botulinum A str. ATCC 3502); multiplex microsphere protease substrate cleavage; inhibition, % at 10 µM; 0.17% of 360,000 active; also: plate controls were buffer without enzyme for full effect and enzyme alone for no effect
* marks the source's active call; other numbers are inactive results; ? = inconclusive. Rule as the data show it, unless noted: active = inhibition above about 30%; inconclusive = no clear call, values can overlap the other calls; inactive = below that.

SMILES | Bead autofluor | Anthrax LF inh2 | BoNT F protease | BoNT A protease
CCOC(=O)Cc1csc(NC(=O)c2c(-c3ccccc3)noc2C)n1 | 10311 | 0 | 0 | 0
CC1CCCCN1C(=O)c1cc(-c2ccc(Cl)c(Cl)c2)on1 (stereo not drawn) | 22609* | -4 | -2 | ?
CCCCCC(=O)Nc1c(-c2cccs2)c(=O)c2ccccc2n1C | 16847* | 2 | -1 | -1
COCCn1c(SCC(=O)Nc2cccc(OC)c2)nnc1-c1ccccc1 | 8103 | 0 | -8 | -2
CCN(CCCNC(=O)C1CCC(=O)N1Cc1ccccc1Cl)c1cccc(C)c1 (stereo not drawn) | 30276* | -4 | -25 | -17
CCOc1cccc(=O)c2c(C)n(Cc3ccco3)c(C)c12 | 22022* | -2 | 1 | 2
COc1ccc(C(=O)N(C)Cc2cnn(Cc3ccccc3)c2)cc1S(=O)(=O)N1CCOCC1 | 8211 | -1 | 4 | 0
COc1nc(Nc2ccc(O)cc2)nc(OC(C(F)(F)F)C(F)(F)F)n1 | 16552* | -5 | -7 | -1
Cc1ccc(NC(=O)CNc2ccccc2N2CCCC2=O)cc1S(=O)(=O)N1CCOCC1 | ? | 0 | 0 | 5
C#CCN(C[C@H]1[C@H](OC(=O)NCc2ccco2)[C@H](OC(=O)NCc2ccco2)C[C@@H](C(=O)OC)[C@H]1C(=O)OC)S(=O)(=O)c1ccc(C)cc1 | 3799 | -8 | 3 | -1
CC(=O)c1ccc(N2CCN(C(=O)c3ccc(C(=O)c4ccccc4)cc3)CC2)cc1 | 3716 | -2 | 2 | 0
O=C(CN1CCN(c2nc(-c3ccc(F)cc3)cs2)CC1)NCc1ccc2c(c1)OCO2 | 23682* | -2 | -2 | 0
O=C(c1ccncc1)c1ccc(N2CCN(C3CC(=O)N(Cc4cccs4)C3=O)CC2)cc1 (stereo not drawn) | 5581 | -1 | -12 | -2
CC(C)(C)NCCOCCOc1ccccc1-c1ccccc1 | 2654 | 1 | 23 | 3
COc1ccc(NC(=O)C2CCN(C(=O)NCc3ccccc3)CC2)cc1 | 16148* | -2 | 2 | 1
CN(C)/C=N/c1ncc(C(=O)c2ccc(Cl)cc2Cl)s1 | 4572 | -2 | -3 | -1
C=C(C)CSc1nnc(-c2ccc(OC)cc2)n1N | 19732* | 1 | 1 | 1
N=c1n(CCN2CCOCC2)c2ccccc2n1Cc1ccccc1Br | 19620* | -1 | -1 | 0
N#Cc1c(C(F)(F)F)cc(-c2ccccc2)nc1SCCN1CCOCC1 | 11081 | -1 | -2 | 0
COc1ccc(NC(=O)c2ccc(S(=O)(=O)N(C)C)cc2)cc1 | 3406 | -4 | 2 | 0
CC(=O)c1ccc(NC(=O)CCC(=O)OCC(F)(F)C(F)F)cc1 | 20248* | 1 | -2 | ?
COC(=O)C=C1CCC2C3CCC4=CC(=O)CCC4(C)C3C(=O)CC12C (stereo not drawn) | 3768 | -2 | -3 | 0
CC(=O)Nc1ccc(NC(=O)CSc2nccn2Cc2ccccc2)cc1 | 20023* | -2 | 6 | 4
COc1cccc(CC(C(=O)Nc2cc(C)ccc2C)c2nn[nH]n2)c1OC (stereo not drawn) | 22565* | 1 | 0 | 1
COC(=O)[C@@H](Cc1c[nH]c2ccccc12)NC(=O)CCC(=O)c1ccc(Br)cc1 | 3794 | -5 | 5 | -1
SMILES | Bead autofluor | Anthrax LF inh2 | BoNT F protease | BoNT A protease
CC1(C)CC(=O)C2=C(C1)c1c(ccc3ccccc13)NC2c1ccc(C(=O)O)cc1 (stereo not drawn) | 3009 | -9 | -10 | -1
O=C(NCc1cccnc1)C1CCC(CNS(=O)(=O)c2cccc3nsnc23)CC1 (stereo not drawn) | 4239 | -2 | 1 | -1
O=C(NC1CCCCC1)C1CCCN(c2nnnn2-c2ccccc2)C1 (stereo not drawn) | 17148* | -3 | -6 | ?
Brc1cc(Br)c2nc(-c3ccc(N4CCOCC4)cc3)ccc2c1 | 19443* | 24 | 10 | ?
CC1(C)CC(=O)C(C2(O)C(=O)N(Cc3ccccc3)c3ccccc32)CO1 (stereo not drawn) | 22533* | -1 | -1 | ?
O=C(O)c1cc(S(=O)(=O)NC23CC4CC(CC(C4)C2)C3)ccc1Cl | 3900 | 2 | -22 | -4
Cc1ccc(S(=O)(=O)NC(CC(=O)OCc2ccccc2)C(=O)OCc2ccccc2)cc1 (stereo not drawn) | 3691 | -4 | -5 | 0
CC(=O)Nc1ccc(S(=O)(=O)O)c(OC(C)=O)c1 | 3709 | -3 | -6 | -1
O=C1CC(=C2c3ccccc3-c3ccccc32)C(=O)N1CCN1CCN(c2ccccc2)CC1 | 19425* | -3 | 0 | 2

Screens deposited in PubChem by NMMLSC.
